The values below come from paper PMC5540273 (PLoS ONE, 2017).

Test systems include CDKL3; CDKL5; CHEK1; CHEK2; CIT; CLK1; CLK2; CLK3; CLK4; CSF1R-autoinhibited; CSF1R; CSK; CSNK1A1L; CSNK1A1; CSNK1D; CSNK1E; CSNK1G1; CSNK1G2; CSNK1G3; CSNK2A1.
What all share (conditions): concentration: 1 μM, replicates: in singlicate; n = 1
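Note: KINOMEscan kinase panel screen.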

For the molecule `Cc1cccc(-c2cc(-c3c[nH]nc3-c3ccccn3)ccn2)c1` [GW679395], the “%Inh” value in the experiment with CDKL3 is given as 0%; in the experiment on CDKL5 it was 0%; in the experiment with CHEK1, 0%; in the experiment with CHEK2, 0%; with CIT, 45%; with CLK1 it was 18%. For the same molecule, the “%Inh” value was determined as 2% in the experiment with CLK2; 0% in the experiment with CLK3; 6% with CLK4; 0% in the experiment on CSF1R-autoinhibited; 53% with CSF1R; 0% with CSK. Moreover, the “%Inh” value is listed as 2% with CSNK1A1L; 0% with CSNK1A1; 25% with CSNK1D; 10% in the experiment with CSNK1E; 8% in the experiment with CSNK1G1; 0% with CSNK1G2. Further, the “%Inh” value amounted to 6% in the experiment on CSNK1G3 and 0% in the experiment with CSNK2A1.

Turning to `CCn1c(-c2ccoc2)nc2cnccc21` [SB-733887], the “%Inh” value in the experiment with CDKL3 came to 0%; with CDKL5, 0%; in the experiment with CHEK1, 17%; in the experiment with CHEK2, 24%; in the experiment on CIT it was 19%; in the experiment with CLK1, 26%. Moreover, the “%Inh” value in the experiment with CLK2 was determined as 0%; in the experiment on CLK3 it was 0%; in the experiment with CLK4 it was 3%; in the experiment with CSF1R-autoinhibited it was 15%; in the experiment with CSF1R, 8%; in the experiment on CSK it was 0%. The “%Inh” value with CSNK1A1L is given as 0%; in the experiment with CSNK1A1 it was 0%; with CSNK1D it was 12%; with CSNK1E it was 3%; in the experiment with CSNK1G1 it was 0%; in the experiment with CSNK1G2, 0%. Moreover, the figures for the “%Inh” value in the experiment with CSNK1G3 and with CSNK2A1 were 4% and 0%, respectively.

In the case of `CCS(=O)(=O)c1ccc(OC)c(Nc2ncc(-c3ccc(F)cc3)o2)c1.Cl` [GW591947], the “%Inh” value with CDKL3 was found to be 59%; with CDKL5, 0%; in the experiment on CHEK1, 0%; in the experiment with CHEK2, 0%; with CIT it was 21%; in the experiment on CLK1 it was 25%. Moreover, the “%Inh” value was determined as 40% in the experiment on CLK2; 79% in the experiment on CLK3; 23% with CLK4; 0% in the experiment on CSF1R-autoinhibited; 0% in the experiment with CSF1R; 0% in the experiment with CSK. Also, the “%Inh” value in the experiment on CSNK1A1L is 0%; in the experiment on CSNK1A1, 0%; with CSNK1D, 18%; in the experiment on CSNK1E, 40%; in the experiment with CSNK1G1, 13%; with CSNK1G2, 0%. The “%Inh” value is listed as 8% in the experiment on CSNK1G3 and 0% with CSNK2A1.

For `Fc1cccc(CSc2nnc(-c3ccc4c(c3)CCO4)o2)c1`, the “%Inh” value with CDKL3 is 0%; in the experiment on CDKL5, 16%; with CHEK1, 0%; in the experiment on CHEK2, 3%; in the experiment on CIT, 0%; in the experiment on CLK1, 73%. The “%Inh” value in the experiment on CLK2 was determined as 20%; in the experiment on CLK3, 0%; with CLK4 it was 78%; with CSF1R-autoinhibited, 5%; with CSF1R, 0%; in the experiment with CSK, 0%. For the same molecule, the “%Inh” value in the experiment with CSNK1A1L is 11%; in the experiment with CSNK1A1 it was 8%; in the experiment with CSNK1D, 0%; in the experiment on CSNK1E, 0%; with CSNK1G1 it was 15%; with CSNK1G2 it was 10%. The “%Inh” value in the experiment on CSNK1G3 is 0%; in the experiment on CSNK2A1, 16%.

Regarding `COc1ccc(-c2cc3c(C)nc(N)nc3n([C@H]3CC[C@H](OCCO)CC3)c2=O)cn1`, the “%Inh” value in the experiment on CDKL3 was determined as 29%; in the experiment with CDKL5, 0%; in the experiment on CHEK1 it was 0%; in the experiment with CHEK2 it was 12%; in the experiment with CIT it was 0%; with CLK1 it was 0%. Further, the “%Inh” value in the experiment on CLK2 was 0%; with CLK3, 0%; in the experiment with CLK4, 0%; in the experiment with CSF1R-autoinhibited it was 12%; in the experiment on CSF1R it was 5%; in the experiment with CSK, 13%. For the same molecule, the “%Inh” value in the experiment with CSNK1A1L stood at 0%; with CSNK1A1, 24%; with CSNK1D, 1%; with CSNK1E it was 4%; in the experiment on CSNK1G1 it was 0%; in the experiment with CSNK1G2, 0%. The “%Inh” value in the experiment with CSNK1G3 and in the experiment with CSNK2A1 was 0% each time.
